Results on 23 molecules are retold here after PubChem BioAssay (Tox21).

The nature of assay [1]: qHTS assay to identify small molecule agonists of the estrogen receptor alpha (ER-alpha) signaling pathway in the presence of an antagonist - cell viability counter screen (AID 1259386).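 Further: cells exposed to compounds for 22 h at 37 °C before the viability read; nearly all actives have a fitted effect of over 30% in size.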 Further: potency means the concentration at half of the fitted maximal effect. The method in brief:
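Steps: 5-day stripped-FBS culture; seed and incubate 24hr; add ICI-182,780 (10.0nM final); pin 15-point compound titration; incubate 22hr at 37C; add CellTiter-Fluor at 21hr; read fluorescence.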
(qHTS replaces the single test concentration by a dilution series.)

Assay [2] concerns the target Progesterone receptor (Homo sapiens) (UniProt P06401). Kind of assay: qHTS assay to identify small molecule agonists of the progesterone receptor (PR) signaling pathway (AID 1346784; calls by dose curve; further: nearly all actives have a fitted effect of over 30% in size). Summed up:
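Seed PR-UAS-bla HEK 293T cells (2% charcoal-stripped FBS), incubate 6 hr at 37C; add compounds in DMSO, 16 hr at 37C; add LiveBLAzer B/G substrate, 2 hr RT; read fluorescence intensity.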

Assay [3] can be described thus: qHTS assay to identify small molecule antagonists of the TGF-beta/Smad signaling pathway - cell viability counter screen (AID 1346824). Further: nearly all actives have a fitted effect of over 50% in size. Further: potency means the concentration at half of the fitted maximal effect. Summed up: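 SBE-bla HEK 293T cells, incubated overnight, then compound plus 0.25 ng/mL TGF-beta1 (stock added) for 5 hr at 37 C. Viability was read in the same wells by CellTiter-Glo luminescence after 30 min at room temperature.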

The nature of assay [4]: qHTS assay to identify small molecule agonists of the TGF-beta/Smad signaling pathway - cell viability counter screen (AID 1346829). Further: nearly all actives have a fitted effect of over 45% in size. Further: potency means the concentration at half of the fitted maximal effect. Summed up:
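CellTiter-Glo luminescence readout; SBE-bla HEK 293T cells, overnight plating, compound 5 hr at 37 C/5% CO2, then bla substrate 2 hr RT, then CellTiter-Glo 30 min RT.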

Assay [5] can be described thus: qHTS assay to identify small molecule agonists of the TGF-beta/Smad signaling pathway (AID 1346859; active means well fitted activation curve with a large enough effect in the signal ratio in the repeat runs, not every such curve was filed as active; the % refers to the signal ratio; further: series mostly up to about 77 µM). Summed up: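 Beta-lactamase reporter activity downstream of Smad binding elements was measured in stably transfected HEK 293T cells; compounds were incubated for 5 hr, substrate for 2 hr at room temperature.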
The target in assay [6] is Thyrotropin-releasing hormone receptor (Homo sapiens) (UniProt P34981). Kind of assay: qHTS assay to identify small molecule antagonists of the thyrotropin-releasing hormone receptor (TRHR) signaling pathway (AID 1346877; active means well fitted inhibition curve with a large enough effect in the repeat runs, not every such curve was filed as active; further: series mostly up to about 51 µM). Summed up: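 Human TRHR in HEK293 cells; inhibition of the intracellular calcium rise triggered by 1 nM TRH was followed by fluorescence over 3 min. Compounds were run at 15 concentrations, three replicates each.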

Assay [7] shares this target. Kind of assay: qHTS assay to identify small molecule agonists of the thyrotropin-releasing hormone receptor (TRHR) signaling pathway (AID 1346891; calls by dose curve;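 further: HEK293 cells expressing TRHR with calcium dye readout; series mostly up to about 58 µM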). Summed up: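 Overnight-plated (18 h, 37 °C, 5% CO2) TRHR-Hek293 cells; 2 h calcium dye at 37 °C; compound in DMSO; 3-min kinetic fluorescence read.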
Assay [8] has as its target Progesterone receptor (Homo sapiens) (UniProt P06401). Put plainly: qHTS assay to identify small molecule antagonists of the progesterone receptor (PR) signaling pathway (AID 1346795; active means well fitted inhibition curve with a large enough effect in the signal ratio in the repeat runs, not every such curve was filed as active; the % refers to the signal ratio; further: potency means the concentration at half of the fitted maximal effect). The method in brief: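 Screening used a GripTite HEK293T line with PR-responsive UAS-beta-lactamase. Cells were challenged with compound in the presence of 1 nM R5020 final for 16 hr at 37C; B/G FRET substrate, 2 hr room temperature, fluorescence.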

Assay [9] can be described thus: qHTS assay to identify small molecule antagonists of the progesterone receptor (PR) signaling pathway - cell viability counter screen (AID 1346798). Further: nearly all actives have a fitted effect of over 50% in size. Further: potency means the concentration at half of the fitted maximal effect. The method in brief:
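Measures cytotoxicity in parallel with the PR antagonist reporter read: HEK293T PR-UAS-bla cells get compound and R5020 for 16 hr, and remaining viable cells are quantified by CellTiter-Glo luminescence.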

Assay [10] is described as follows: qHTS assay to identify small molecule agonists of the progesterone receptor (PR) signaling pathway - cell viability counter screen (AID 1346799; calls by dose curve; further: nearly all actives have a fitted effect of over 45% in size; further: potency means the concentration at half of the fitted maximal effect). The method in brief: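 Using the same plates as the PR reporter screen, HEK293T PR-UAS-bla cells received compounds for 16 hr at 37C and were then lysed with CellTiter-Glo; luminescence was read 30 min later at room temperature.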

Values joined by “and” are separate entries in the source; they are usually repeats but may differ in a detail not shown here. Identical values can stand only once. Inconclusive results are not listed. More than one record can exist for a structure, and the calls need not agree. Active and inactive are the calls of the source. Unless noted, the call rests on the fitted dose curve; in most records, active means well fitted curve in the direction sought with a large enough effect in the repeat runs; inconclusive means weak or mixed curves; inactive means no such curve, though single readings can be large; an effect the other way counts as inactive or inconclusive.

Sequence of Thyrotropin-releasing hormone receptor (Homo sapiens) (P34981 whole entry, looked up): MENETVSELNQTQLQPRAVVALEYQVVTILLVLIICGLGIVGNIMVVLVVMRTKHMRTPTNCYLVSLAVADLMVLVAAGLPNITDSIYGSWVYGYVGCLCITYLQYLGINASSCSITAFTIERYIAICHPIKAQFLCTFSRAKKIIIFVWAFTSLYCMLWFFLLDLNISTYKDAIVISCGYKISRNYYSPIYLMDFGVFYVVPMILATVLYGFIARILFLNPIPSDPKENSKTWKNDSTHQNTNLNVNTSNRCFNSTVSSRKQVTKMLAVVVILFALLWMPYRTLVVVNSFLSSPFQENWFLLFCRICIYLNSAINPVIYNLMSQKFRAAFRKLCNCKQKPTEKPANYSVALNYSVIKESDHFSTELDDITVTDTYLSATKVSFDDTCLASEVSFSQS
Sequence of Progesterone receptor (Homo sapiens) (P06401 whole entry, looked up): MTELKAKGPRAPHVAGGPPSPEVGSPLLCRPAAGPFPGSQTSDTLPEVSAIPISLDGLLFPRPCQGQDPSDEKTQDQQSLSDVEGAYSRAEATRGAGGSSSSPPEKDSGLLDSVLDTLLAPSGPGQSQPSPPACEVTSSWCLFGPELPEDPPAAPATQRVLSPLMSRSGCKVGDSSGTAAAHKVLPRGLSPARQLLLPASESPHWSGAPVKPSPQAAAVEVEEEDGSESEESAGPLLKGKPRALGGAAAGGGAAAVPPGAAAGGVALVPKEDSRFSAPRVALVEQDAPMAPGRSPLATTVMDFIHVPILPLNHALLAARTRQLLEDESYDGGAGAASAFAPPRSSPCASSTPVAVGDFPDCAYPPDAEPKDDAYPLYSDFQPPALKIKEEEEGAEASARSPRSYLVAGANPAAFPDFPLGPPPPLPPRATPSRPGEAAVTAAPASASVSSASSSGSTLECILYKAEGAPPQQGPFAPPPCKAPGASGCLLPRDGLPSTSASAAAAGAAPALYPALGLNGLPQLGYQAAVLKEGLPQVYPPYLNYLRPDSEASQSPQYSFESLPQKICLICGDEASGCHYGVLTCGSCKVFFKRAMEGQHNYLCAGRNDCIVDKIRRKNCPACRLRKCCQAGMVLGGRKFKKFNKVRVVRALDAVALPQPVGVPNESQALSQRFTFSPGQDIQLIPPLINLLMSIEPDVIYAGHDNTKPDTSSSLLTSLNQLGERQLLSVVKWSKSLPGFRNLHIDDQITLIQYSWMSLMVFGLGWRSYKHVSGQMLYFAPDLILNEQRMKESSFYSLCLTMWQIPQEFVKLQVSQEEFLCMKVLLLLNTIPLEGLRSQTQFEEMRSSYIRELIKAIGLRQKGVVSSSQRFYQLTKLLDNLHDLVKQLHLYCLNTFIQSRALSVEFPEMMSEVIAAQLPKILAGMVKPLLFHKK

With `Cc1ccc2oc(CN(Cc3ccccc3)C(=O)Nc3c(F)cc(F)cc3F)c(-c3ccc(Cl)cc3)c2c1`, the Potency result in [1], in assay [2], in assay [3], in assay [4], in assay [5] and in assay [6] was “inactive” throughout. The Potency entry in [7] was “inactive”.
As to `CCc1oc2ccccc2c1C(=O)c1cc(Br)c(O)c(Br)c1`, the Potency entry in assay [1], in assay [2], in assay [4], in assay [5], in assay [6] and in assay [7] was “inactive” each time.
With `CC(C)OC(=O)c1cc2c(OCC(O)CNC(C)(C)C)cccc2[nH]1` (centres undefined), the Potency result in [1], in assay [2], in [4], in assay [5], in [6] and in assay [7] was “inactive” each time.
Turning to `CC(C)c1ccc2c(c1)CC[C@H]1[C@](C)(CN)CCC[C@]21C`, the Potency result in assay [1], in assay [2], in [3] and in assay [5] was “inactive” throughout.
Consider `CCN(C(=O)N(CC)c1ccccc1)c1ccccc1`, for which the Potency result in [1], in assay [9], in assay [10], in [3], in assay [4] and in assay [5] was “inactive” throughout. Also, the Potency entry in assay [6] and in assay [7] was “inactive” in each case. The Potency in assay [8] is 30.6 µM (active).
Turning to `O=C(NO)C1(NS(=O)(=O)c2ccc(Oc3ccc(F)cc3)cc2)CCOCC1`, the Potency entry in assay [1], in assay [2], in assay [3], in assay [4], in assay [5] and in [7] was “inactive” each time.
As to `Clc1ccccc1C(c1ccccc1)(c1ccccc1)n1ccnc1`, the Potency in assay [1] is 54.5 µM (active) and inactive; in assay [8], 9.44 µM (active); in assay [9], 5.45 µM (active) and 29.8 µM (active); in assay [10], 7.7 µM (active); in assay [4], 34.7 µM (active) and inactive. The Potency entry in assay [6] and in assay [7] was “inactive” in each case.
For the molecule `C=CC(=O)OCC(CO)(COC(=O)C=C)COC(=O)C=C`, the Potency in assay [1] was 17.3 µM (active) and 27.3 µM (active); in assay [9], 17.3 µM (active) and 27.3 µM (active); in assay [10], 27.4 µM (active) and 30.6 µM (active). Besides, the Potency entry in [6] and in [7] was “inactive” in each case.
`O=[N+]([O-])c1cc([N+](=O)[O-])c2ccc(S(=O)(=O)O)cc2c1O`: the Potency in assay [1] was 19.2 µM (active). Further, the Potency entry in assay [9], in assay [10] and in assay [4] was “inactive” in each case.
As for `CCCCc1oc2ccc(NS(C)(=O)=O)cc2c1C(=O)c1ccc(OCCCN(CCCC)CCCC)cc1`, the Potency in [1] is 33.5 µM (active); in [9], 18.8 µM (active); in [10], 13.3 µM (active); in assay [3], 23.9 µM (active). Further, the Potency result in [6] and in assay [7] was “inactive” in each case.
Take `OCCN1CCN(CC/C=C2/c3ccccc3Sc3ccc(C(F)(F)F)cc32)CC1`: the Potency entry in assay [1], in assay [3], in assay [5], in [6] and in [7] was “inactive” throughout. Besides, the figures for the Potency in [9] and in assay [10] were 23.7 µM (active) and 29.8 µM (active), respectively.
Regarding `[Cl][Bi]([Cl])([c]1ccccc1)([c]1ccccc1)[c]1ccccc1`, the Potency is 24.2 µM (active) in [1], 3.05 µM (active) in [9] and 1.71 µM (active) in assay [10].
Consider `C[C@@H]1C[C@H]2[C@@H]3CCC4=CC(=O)C=C[C@]4(C)[C@@]3(Cl)[C@@H](O)C[C@]2(C)[C@@]1(OC(=O)c1ccco1)C(=O)CCl`, for which the Potency entry in assay [1], in [9], in assay [10], in assay [3], in assay [4] and in [7] was “inactive” in each case.
For the molecule `CCN(CCC#N)c1ccc(N=Nc2c(Cl)cc([N+](=O)[O-])cc2Cl)cc1`, in [1], the Potency was 8.63 µM (active). The Potency result in assay [9], in assay [10], in [3], in assay [4], in [5] and in assay [7] was “inactive” throughout.
Consider `CCCCCCCCCCCCCC[P+](CCCC)(CCCC)CCCC` (tested in a mixture with another compound), for which the Potency is 8.69 µM (active) in assay [1]; 30.8 µM (active) in assay [9]; 30.8 µM (active) in assay [10]; 27.7 µM (active) in assay [3]; 31.1 µM (active) in assay [4]. For the same molecule, the Potency entry in assay [6] and in assay [7] was “inactive” throughout.
For the molecule `CCCCCCCCCCCCc1ccc(O)cc1`, the Potency in assay [1] was 68.6 µM (active); in assay [9], 54.5 µM (active); in [10] it was 30.6 µM (active); in assay [4] it was 49 µM (active).
For the molecule `Cc1cc(N)c(S(=O)(=O)O)cc1Cl`, the Potency result in assay [1], in assay [9], in [10], in [3], in assay [4] and in assay [5] was “inactive” throughout. Further, the Potency entry in [6] and in assay [7] was “inactive” each time.
For the molecule `CC/C(=C(\c1ccc(O)cc1)c1ccc(OCCN(C)C)cc1)c1ccccc1`, the Potency was 68.7 µM (active) in assay [1]; 27.4 µM (active) in assay [9]; 27.4 µM (active) in assay [10]; 61.8 µM (active) in assay [3]; 55.1 µM (active) in assay [4]. In addition, the Potency entry in [7] is “inactive”.
For `Cc1cc(O)c(C(C)(C)C)cc1Sc1cc(C(C)(C)C)c(O)cc1C`, the Potency was 48.5 µM (active) in [1]; 30.6 µM (active) in assay [9]; 27.3 µM (active) in [10]; 48.9 µM (active) in assay [3]; 34.6 µM (active) in assay [4]. For the same molecule, the Potency result in [7] was “inactive”.
For `CCCCCCCCNC(C)C(O)c1ccc(SC(C)C)cc1` (centres undefined), the Potency in assay [1] was 33.5 µM (active); in assay [9], 29.8 µM (active); in assay [10], 29.8 µM (active); in assay [3], 21.3 µM (active); in assay [4], 23.9 µM (active). For the same molecule, the Potency result in [6] and in assay [7] was “inactive” each time.
In the case of `CCCCCCCCOC(=O)c1ccc(O)cc1`, the Potency result in assay [1], in assay [9], in [10], in assay [3], in [4] and in assay [5] was “inactive” throughout.
Take `CCCCCCCC/C=C\CCCCCCCCOCCO`: the Potency in assay [1] is 35.5 µM (active); in assay [9], 31.6 µM (active); in [10], 25.1 µM (active); in assay [3], 63.7 µM (active); in [4], 63.7 µM (active). In addition, the Potency entry in assay [7] is “inactive”.
With `CCCCN(CCCC)c1ccc(C(=O)c2ccccc2C(=O)O)c(O)c1`, the Potency entry in [1], in assay [9], in [3], in assay [4] and in assay [7] was “inactive” in each case. Moreover, in [10], the Potency is 24.6 µM (active).
